Among all 55,000 compounds or so, about 340 (0.62%) were called active. Not shown: some 3% with an inconclusive outcome. Calls follow the shape of the dose curve; as a rule, active = well fitted cell-killing curve with a large enough effect; inconclusive = small, poorly fitted or top-dose-only effect; inactive = no such curve, though single readings can be large or run the other way. The entries come from a sample that favours actives as a whole. A call without a number means that no potency is given here.
Assay: qHTS Screen for Compounds that Selectively Target Cancer Cells with p53 Mutations: Cytotoxicity of p53 Null Cells at the Permissive Temperature; also: nearly all actives have a fitted effect of over 55% in size
Details: H1299-neo p53 null cells, ATP luminescence, 24 h, 32C; series mostly up to 46.1 µM
Summary of the method: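 AC50 values derive from Hill modelling of qHTS concentration-response data (up to 46 uM) in H1299-neo cells. Cells were treated 24 h at 32C following overnight attachment at 37C; viability was read as cellular ATP.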
Potency is read from the fitted curve at half-maximal effect.

For `CCC(=O)NCc1cc(-c2nn(C)c(=O)c3ccccc23)ccc1OC`, which Potency is on record?
Its Potency is “inactive”.

Which Potency does the source give for `CCCCOc1ccc(Cn2c(=O)oc3ccc(C)cc32)cc1OC` here?
The Potency was “inactive”.

Which Potency does the source give for `CCc1nc2cccnc2n1-c1ccc(CC(=O)Nc2c(C)cccc2C)cc1` here?
The Potency was “inactive”.

Which Potency does the source give for `CCCn1c(=N)c(C(=O)NCc2ccccc2)cc2c(=O)n3cccc(C)c3nc21` here?
Its Potency is “inactive”.

For `Cc1ccc2[nH]c3c(=O)n(CC(=O)NC(C)C)ncc3c2c1`, which Potency is on record?
Its Potency is “inactive”.

With `Cc1ccccc1CSCCNC(=O)c1ccc(Cl)c(S(=O)(=O)N2CCOCC2)c1` as the compound, how does the Potency read?
The Potency was “inactive”.

With `COc1ccc(CCNC(=O)c2cc(=O)c3c(C)cc(C)cc3o2)cc1OC` as the compound, how does the Potency read?
Its Potency is “inactive”.

With `CCOc1ccc(C(O)Cc2nc3ccccc3n2C)cc1` (centres undefined) as the compound, how does the Potency read?
The Potency was “inactive”.

For `COc1ccc(-c2nc(SCC(=O)N3CCCCC3C)n[nH]2)cc1` (centres undefined), which Potency is on record?
The Potency was “inactive”.

For `COc1ccccc1N1CCN(C(=O)C2CCN(S(=O)(=O)c3c(C)noc3/C=C/c3ccc(C)cc3)CC2)CC1`, which Potency is on record?
The Potency was “inactive”.

With `CCc1nc2ccc(C(=O)N3CCN(c4cc(Cl)ccc4C)CC3)cc2nc1CC` as the compound, how does the Potency read?
The Potency was “inactive”.

With `Cc1ccccc1CSc1nc(-c2ccccc2)nc2c1Cc1c(CO)cnc(C)c1O2` as the compound, how does the Potency read?
The Potency was “inactive”.

With `CCCOc1ccc(C2c3c(-c4ccccc4O)n[nH]c3C(=O)N2Cc2cccnc2)cc1` (centres undefined) as the compound, how does the Potency read?
The Potency was “inactive”.

With `COc1cccc(C(=O)NCC(=O)OCc2cc(=O)n3ccsc3n2)c1` as the compound, how does the Potency read?
Its Potency is “inactive”.

With `O=C(NC1CCCCC1)c1ccc(Cn2c(SCc3ccccc3)nc3cccnc32)cc1` as the compound, how does the Potency read?
Its Potency is “inactive”.

With `CCNC(=O)Cn1nc(C)n2c(cc3c(OC)cccc32)c1=O` as the compound, how does the Potency read?
Its Potency is “inactive”.

Which Potency does the source give for `O=C(Cc1c[nH]c2ccccc12)N/N=C/c1cccc(F)c1` here?
Its Potency is “inactive”.

For `Cc1c(NC(=O)C(C)(C)C)cccc1-c1nc2ccccc2s1`, which Potency is on record?
Its Potency is 10 µM (active).

Which Potency does the source give for `COc1ccc(C(=O)OCC(=O)NC(=O)CCSc2ccccc2)cc1` here?
Its Potency is “inactive”.

For `Cc1cc(C)cc(NC(=O)Cc2csc(C)n2)c1`, which Potency is on record?
The Potency was “inactive”.

For `O=C(NCc1ccccc1)C1CCN(S(=O)(=O)c2ccc3[nH]c(=O)ccc3c2)CC1`, which Potency is on record?
The Potency was “inactive”.

For `COC(=O)/C(NC(C)=O)=C(\C)c1ccc(Cl)cc1`, which Potency is on record?
The Potency was “inactive”.

Which Potency does the source give for `COc1ccc(CCN2C(=O)C3CC=C(C)CC3C2=O)cc1OC` (centres undefined) here?
Its Potency is “inactive”.

For `CCC(C(=O)Nc1cccc(-c2nc3cccnc3s2)c1C)c1ccccc1` (centres undefined), which Potency is on record?
The Potency was “inactive”.

Which Potency does the source give for `COc1cc(C(=O)N2CCN(C(=O)COc3cccc(C)c3)CC2)cc(OC)c1OC` here?
Its Potency is “inactive”.

For `Cc1cccc(N2CCN(C3=C(c4ccccc4)C(=O)c4ccccc43)CC2)c1C`, which Potency is on record?
Its Potency is “inactive”.

For `O=C(Nc1ccccc1F)c1ccccc1-c1ccccc1`, which Potency is on record?
Its Potency is “inactive”.

Which Potency does the source give for `CN(C)c1ccc(NC(=O)CSc2nc(-c3ccco3)cc(C(F)(F)F)n2)cc1` here?
Its Potency is “inactive”.

For `CCCS(=O)(=O)Nc1cccc(-c2cn3ccsc3n2)c1`, which Potency is on record?
The Potency was “inactive”.

Which Potency does the source give for `Cc1cccc(C)c1-n1ncc(C(=O)NCCCN2CCCCC2)c1C1CCN(C(=O)OC(C)(C)C)CC1` here?
Its Potency is “inactive”.

For `Cc1ccc(NC(=S)N2CCN(c3ncccn3)CC2)cc1C`, which Potency is on record?
Its Potency is “inactive”.

Which Potency does the source give for `Cc1nnc(N2CCC(C(=O)Nc3ccc(F)cc3)CC2)c2nn(-c3ccc(Cl)cc3)c(C)c12` here?
Its Potency is “inactive”.

Which Potency does the source give for `O=C(NCc1ccccc1Cl)C1=Cc2cc(Br)ccc2OC1` here?
Its Potency is “inactive”.

With `Cc1ccc2[nH]cc(CCCN3C(=O)c4ccccc4C3=O)c2c1` as the compound, how does the Potency read?
Its Potency is “inactive”.

With `CC1CCCN(Cc2c(O)ccc3c(=O)c(Oc4ccc(C(C)(C)C)cc4)c(C(F)(F)F)oc23)C1` (centres undefined) as the compound, how does the Potency read?
The Potency was “inactive”.

For `Cc1csc2nc(COc3ccc(NC(=O)COc4ccccc4)cc3)cc(=O)n12`, which Potency is on record?
Its Potency is “inactive”.

For `Cc1nn2c(=O)cc(COC(=O)c3cccc(NC(=O)COc4ccccc4Cl)c3)nc2s1`, which Potency is on record?
Its Potency is 12.6 µM (active).

For `Cc1ccc(C)n1-c1nnc(N2CCC(C(=O)NCc3ccccc3Cl)CC2)s1`, which Potency is on record?
The Potency was “inactive”.

With `COc1ccc(NC(=O)Nc2cccc(-c3noc(C)n3)c2)cc1` as the compound, how does the Potency read?
Its Potency is “inactive”.

With `CCOC(=O)c1c(/N=C/c2cc(C)ccc2O)sc2c1CCC2` as the compound, how does the Potency read?
Its Potency is “inactive”.

Which Potency does the source give for `CCOc1ccc(CNC(=O)CCc2c(C)nn(-c3ccc(N4CCCCC4)nn3)c2C)cc1` here?
The Potency was “inactive”.

Which Potency does the source give for `COc1cccc(CNCc2c(C(=O)O)n(Cc3ccc(C)cc3)c3cc(C)ccc23)c1OC` here?
The Potency was “inactive”.

With `CCn1c(SCC(=O)Nc2ccc(C)cc2)nc2nc3c(cc2c1=O)CCCC3` as the compound, how does the Potency read?
The Potency was “inactive”.

With `COC(=O)c1ccc(NC(=O)CSc2nncc3ccc(OC)c(OC)c23)cc1` as the compound, how does the Potency read?
The Potency was “inactive”.

With `N#C/C(=C\c1ccccc1F)c1nc2ccccc2c(=O)[nH]1` as the compound, how does the Potency read?
Its Potency is “inactive”.

Which Potency does the source give for `O=C(OCc1cc(=O)n2nc(C3CC3)sc2n1)c1ccccc1Cl` here?
Its Potency is “inactive”.

For `Cc1ccc(CCNC(=O)C2CCN(c3nnc(-n4cccc4CNc4ccc(C)cc4)s3)CC2)cc1`, which Potency is on record?
The Potency was “inactive”.

For `CCCC(=O)Nc1ccc2oc(-c3ccc(O)c(Br)c3)nc2c1`, which Potency is on record?
The Potency was “inactive”.

With `COc1ccc(CCNC(=O)c2c3c(nc4ccccc24)C(=O)N(C2CCCCC2)C3)cc1OC` as the compound, how does the Potency read?
Its Potency is “inactive”.

Which Potency does the source give for `Cc1ccccc1Nc1nn2c(=O)c3ccc(C(=O)NCCc4ccc(Cl)cc4)cc3nc2s1` here?
The Potency was “inactive”.

Which Potency does the source give for `CCN(Cc1ccccc1)C(=O)c1cn(-c2cccc(OC)c2)c(=O)c2ccccc12` here?
The Potency was “inactive”.

Which Potency does the source give for `COc1ccc(S(=O)(=O)n2nc(C)c(S(=O)(=O)N3CCCCCC3)c2C)cc1` here?
Its Potency is “inactive”.

For `Cc1ccc(-n2c(CNc3ccc(F)cc3)nnc2SCC(=O)N2CCOCC2)cc1`, which Potency is on record?
Its Potency is “inactive”.

Which Potency does the source give for `Cc1c(C(=O)NCc2ccccc2Br)oc2ccc3c(c12)C(=O)CC(C)(C)O3` here?
The Potency was 10 µM (active).

With `CCCN(CCC)c1c([N+](=O)[O-])c(=O)oc2ccccc12` as the compound, how does the Potency read?
Its Potency is “inactive”.

For `N#CC1(NC(=O)COc2ccc3oc4ccccc4c3c2)CCCCC1`, which Potency is on record?
Its Potency is “inactive”.

Which Potency does the source give for `CC(=O)Nc1cc(C(=O)NCc2ccc(F)cc2)ccc1Sc1ccc(F)cc1` here?
The Potency was “inactive”.

Which Potency does the source give for `COc1ccc(N2CCN(c3cc(C)nc4nncn34)CC2)cc1` here?
Its Potency is “inactive”.

For `Cn1c(=O)c2c(nc(Oc3ccc(C#N)cc3)n2Cc2ccc(Cl)cc2Cl)n(C)c1=O`, which Potency is on record?
Its Potency is “inactive”.

For `COc1ccc(CCNC(=O)CN2C(=O)COc3ccc(S(=O)(=O)N4CCCC4)cc32)cc1OC`, which Potency is on record?
Its Potency is “inactive”.

Which Potency does the source give for `CCNC(=S)N1CCC(c2nc3cc(C)c(C)cc3[nH]2)CC1` here?
The Potency was “inactive”.

Which Potency does the source give for `Cc1ccc(NC(=S)NC(=O)/C=C/c2ccc(Cl)cc2)cc1` here?
Its Potency is “inactive”.

Which Potency does the source give for `COc1ccc(-n2ccn(CC(=O)Nc3ccc(C)c(C)c3)c(=O)c2=O)cc1OC` here?
The Potency was “inactive”.

With `CCOC(=O)c1cccc(NS(=O)(=O)c2cn(C)c(C)n2)c1` as the compound, how does the Potency read?
Its Potency is “inactive”.

Which Potency does the source give for `CC(C)C(=O)Nc1cccc(NC(=O)c2ccc([N+](=O)[O-])cc2Cl)c1` here?
Its Potency is “inactive”.

For `COc1ccc2oc(=O)c(-c3cn4c(n3)sc3cc(OC)ccc34)cc2c1`, which Potency is on record?
Its Potency is “inactive”.

For `CCOC(=O)c1c(C)[nH]c(CCC(=O)NCCCN2CCN(c3cc(C)ccc3C)CC2)c1C`, which Potency is on record?
Its Potency is “inactive”.

Which Potency does the source give for `O=C(Nc1ccc(Br)cc1)c1cc2nc(-c3ccccc3)cc(-c3ccccc3)n2n1` here?
The Potency was “inactive”.

With `Cc1ccc(CNC(=O)CCNS(=O)(=O)c2ccc3c(c2)oc(=O)n3C)cc1` as the compound, how does the Potency read?
Its Potency is “inactive”.

For `COc1ccc(CNC(=O)c2ccc3c(O)c(S(=O)(=O)c4ccccc4)c(=O)[nH]c3c2)cc1`, which Potency is on record?
The Potency was “inactive”.

Which Potency does the source give for `COc1ccc(N2CCN(S(=O)(=O)CCNC(=O)C(c3ccccc3)c3ccccc3)CC2)cc1` here?
Its Potency is “inactive”.

With `COC(=O)c1ccc(NC(=O)c2cnn(-c3ccc(Cl)cc3)c2C2CCN(C(=O)OC(C)(C)C)CC2)cc1` as the compound, how does the Potency read?
Its Potency is “inactive”.

Which Potency does the source give for `COC(=O)c1cnn(-c2ccc(C(=O)Nc3ccc(OC(F)(F)F)cc3)cc2)c1N` here?
The Potency was “inactive”.

Which Potency does the source give for `CCOc1ccccc1C(=O)Nc1ccc(S(=O)(=O)N2CCCCC2c2cccnc2)cc1` (centres undefined) here?
The Potency was “inactive”.

With `COc1ccc(-c2cc3ccc(OCc4nn[nH]n4)cc3oc2=O)cc1` as the compound, how does the Potency read?
The Potency was 12.6 µM (active).

Which Potency does the source give for `COc1cccc(CNC(=O)C(NS(=O)(=O)c2ccc3nc(C)sc3c2)C(C)C)c1` (centres undefined) here?
Its Potency is “inactive”.

With `CN(C(=O)CSc1nc2ccccc2n1Cc1ccccc1C#N)c1ccccc1` as the compound, how does the Potency read?
Its Potency is “inactive”.

Which Potency does the source give for `Cc1cccc(OCc2ccc(C(=O)Nc3ccc(F)cc3)cc2)c1` here?
Its Potency is “inactive”.

With `O=C(NC1CCCCC1)c1ccc2c(c1)N(Cc1ccc(Cl)cc1)C(=O)c1ccccc1S2=O` (centres undefined) as the compound, how does the Potency read?
The Potency was “inactive”.

With `Cc1cc(C)c2oc(-c3cccc(NC(=O)c4cccc(F)c4)c3C)nc2c1` as the compound, how does the Potency read?
Its Potency is “inactive”.

With `COc1ccc(OC)c(NC(=O)Cn2c(=O)n(Cc3ccccc3)c(=O)c3ccccc32)c1` as the compound, how does the Potency read?
Its Potency is “inactive”.

With `Cc1cccc(-n2ncc(C(=O)N3CCC(C)CC3)c2C2CCN(C(=O)OC(C)(C)C)CC2)c1` as the compound, how does the Potency read?
Its Potency is “inactive”.

For `Cc1cccc2c(=O)cc(CSc3ccccc3NC(=O)C(C)C)[nH]c12`, which Potency is on record?
Its Potency is “inactive”.

With `Cc1cc(SCC(=O)NCCN2C(=O)CSC2=O)nc2ccccc12` as the compound, how does the Potency read?
Its Potency is “inactive”.

Which Potency does the source give for `c1ccc(-c2noc(-c3cccs3)n2)nc1` here?
The Potency was 10 µM (active).

Which Potency does the source give for `O=S(=O)(c1ccc(Br)cc1)c1nnn2c1nc(N1CCOCC1)c1sccc12` here?
Its Potency is “inactive”.

For `Cc1cc(C)cc(OC(C)C(=O)Nc2nc3c(s2)CCCC3)c1` (centres undefined), which Potency is on record?
Its Potency is “inactive”.

With `O=C(NCCc1ccccn1)c1cc(-c2ccc(Cl)cc2)nc2ccccc12` as the compound, how does the Potency read?
The Potency was “inactive”.

Which Potency does the source give for `CC(C)(C)c1ccc(C(=O)NCC(c2ccco2)S(=O)(=O)c2ccc(F)cc2)cc1` (centres undefined) here?
The Potency was “inactive”.

— PubChem BioAssay AID903 (National Center for Advancing Translational Sciences (NCATS), 2007)
